MCF10A rerep: inducers of DNA re-replication in MCF 10A breast cells; MCF 10A DNA re-replication, Hoechst nuclear intensity, 48 h; Potency, µM (series often up to 46.1 µM), for inactives: at the top dose activity, positive = re-replication, actives largely listed as activators; 350,000 tested, 2.9% active; AID 624296; also: % of control where 0% means no effect; nearly all actives have a fitted effect of over 50% in size
12-LOX inh: inhibitors of human 12S-lipoxygenase ALOX12; P18054; purified 12hLO, xylenol orange hydroperoxide absorbance; Potency, µM (series often up to 108 µM), for inactives: at the top dose activity change, negative = inhibition, actives largely listed as inhibitors; 580,000 tested, 1.1% active; AID 1671190; also: % is scaled to controls: 0 for no effect and ±100 for the full control effect
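Purified human 12hLO at 150 nM in 25 mM Hepes, 0.01% Triton X-100, pH 7.0, preincubated 15 min at room temperature with compound. Reaction started with 40 uM arachidonic acid, 30 min at room temperature. Hydroperoxide measured by Fe-xylenol orange, 573/405 nm absorbance ratio.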
PINK1 modulator: changes PINK1 expression; 410,000 tested, 0.2% active; PINK1 immunofluorescence, high-content cytometry, 24 h; Potency, µM (top dose mostly 76.6 µM), for inactives: top-dose activation (PINK1 increase), hits mostly activators; active = well fitted activation curve with a large enough effect; inconclusive = small, poorly fitted or top-dose-only effect; cell line not stated here; also: % of control where 0% means no effect; nearly all actives have a fitted effect of over 65% in size
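Stable cell line treated 24 h with compounds at 5 concentrations (CCCP controls), then fixed and immunostained for PINK1 plus nuclear and cell stains; PINK1 immunofluorescence quantified by laser-scanning microplate cytometry.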
KB-3-1 tox: kills parental KB-3-1 adenocarcinoma cells. KB-3-1 viability, CellTiter-Glo ATP luminescence, 72 h. Potency, µM (top dose mostly 46.1 µM), most hits filed as cytotoxic. 400,000 tested, 1.4% active. AID 1347075; also: % is scaled to controls: 0 for no effect and ±100 for the full control effect; nearly all actives have a fitted effect of over 60% in size
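Cytotoxicity in the drug-sensitive parental line KB-3-1 was scored as loss of CellTiter-Glo luminescence following 72 h incubation with compound. Values come from curve fitting of normalized concentration-response data.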
KB-V1 MDR tox: KB-V1 MDR subline cytotoxicity. 400,000 tested, 3.4% active. Potency, µM (highest dose often 46.1 µM), most hits filed as cytotoxic. AID 1347076. KB-V1 MDR cells viability, CellTiter-Glo, 72 h; also: % is scaled to controls: 0 for no effect and ±100 for the full control effect; nearly all actives have a fitted effect of over 60% in size
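qHTS viability screen in drug-selected KB-V1 MDR cells: 72 h compound treatment at 37 degrees C, ATP luminescence end point.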
SW480 rerep: inducers of DNA re-replication in SW480 colon cancer cells; SW480 DNA re-replication, Hoechst DNA content imaging, 48 h; Potency, µM (highest dose often 46.1 µM), for the others: at the highest dose re-replication activation, usual class: activators; 340,000 tested, 1.8% active; AID 624297; also: % of control where 0% means no effect; nearly all actives have a fitted effect of over 55% in size
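250 cells/well; 23 nL cpd via pin tool; 48 hr, 37 C, 5% CO2; Hoechst 40 min; imager read of total nuclear intensity, ex 405/em 500-530 nm.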
* hit, by the source's call; i = inactive; ? = inconclusive; . = no result given; [ ] = another dose, or the depositor's remark. The list is not random: actives were taken first. Their share in the collection is about 5.8%. Unless noted, calls follow the shape of the dose curve; as a rule, active = well fitted curve in the direction sought with a large enough effect; inconclusive = small, poorly fitted or top-dose-only effect, or another doubt; inactive = no such curve, though single readings can be large; an effect the other way counts as inactive or inconclusive. Potency is read from the fitted curve at half-maximal effect.

SMILES	MCF10A rerep	12-LOX inh	PINK1 modulator	KB-3-1 tox	KB-V1 MDR tox	SW480 rerep
O=C(c1ccncc1)N1CCN(c2ccc(F)cc2)CC1	-2%	-19%	1%	i	i	-16%
O=C1/C(=C\c2c(NCCOCCO)nc3ccccn3c2=O)SC(=S)N1Cc1ccco1	9.2µM*	0%	4%	i	?	-35%[1.84 µM]
CN(Cc1ccc(Cl)cc1)C(=O)C1CCN(c2ccc(C(F)(F)F)cn2)CC1	.	-4%	.	.	.	.
CCc1ccc(CN(C)C(=O)c2cc(COc3cc(C)c(Cl)c(C)c3)on2)nc1	23µM*	-14%	?	i	i	-4%
CC(Oc1ccc(F)cc1Cl)C(=O)NN (configuration not stated)	.	38%	.	.	.	.
Cc1ccc(OCC(=O)N/N=C/c2ccc([N+](=O)[O-])o2)cc1	-5%	2%	?	i	?	-6%
C[N+](C)(C)CCSSCC[N+](C)(C)C	.	4µM*	.	.	.	.
Cc1ccc(C)c(S(=O)(=O)N2CCN(C(=O)CCNS(=O)(=O)c3ccc(C)c(C)c3)CC2)c1	12%	-1%	0%	?	2.9µM*	1%
O=C(CCc1c[nH]c2ccccc12)OCc1ccccc1	.	-26%	.	.	.	.
COCc1ccc(C(=O)NC(C)c2ccc(F)cc2F)cc1 (configuration not stated)	.	-21%	.	.	.	.
CC(=O)Nc1ccc(NC(=O)CCc2ncc(-c3ccc(F)cc3F)o2)cc1	.	-3%	.	.	.	.
c1ccc(COc2ccc(OCCn3cncn3)cc2)cc1	10%	22%	-1%	i	i	0%
Cc1ccc(-n2c(Cl)c(Cl)nc(Cl)c2=O)cc1	1.8µM*	.	-4%	?	i	8.2µM*
CSc1ccc(Cl)c(C(=O)OCC(=O)OC2CC(C)CCC2C(C)C)c1 (configuration not stated)	.	-1%	.	.	.	.
CCc1ccccc1NC(=O)Cc1c(C)nc2nc(-c3cccs3)nn2c1C	.	29%	.	.	.	.
Cc1ccc(S(=O)(=O)NC(C)CN2CCOCC2)cc1F (configuration not stated)	.	-19%	.	.	.	.
COc1ccc(-c2csc(-c3c(C)c(C)nn(C)c3=O)n2)cc1OC	.	-11%	.	.	.	.
CC(C)n1c(CSCc2ccc(Cl)cc2Cl)n[nH]c1=S	10%	45µM*	2%	i	i	-14%
Cc1cc(Cl)c2oc(C(=O)N3CCN(c4ccncc4)CC3)c(C)c2c1	5.8µM*	-11%	-1%	?	?	12µM*
O=C(CSc1ncccn1)Nc1nc2ccccc2s1	.	1%	.	.	.	.
Cc1nc2c3c(C)c(C)n(Cc4ccncc4)c3ncn2n1	.	12%	.	.	.	.
CCc1nc2nc(C)c(NS(=O)(=O)c3cccs3)c(=O)n2[nH]1	3%	6.3µM*	-1%	i	i	-7%
COC(=O)CN1CCN(CCC(C)C)CC1	.	-2%	.	.	.	.
CC1CCc2c(sc(NC(=O)CSc3ncn[nH]3)c2C#N)C1 (configuration not stated)	18µM*	0%	1%	?	i	5%
COc1ccccc1CNC(=O)C(=O)NCCC1CCCCN1S(=O)(=O)c1ccccc1 (configuration not stated)	11%	?	4%	i	i	13%
CC(=O)N1N=C(c2ccc(C)cc2)CC1c1ccco1 (configuration not stated)	?	-4%	-2%	i	i	-10%
Cc1ccc(-n2nnc3c(SCC(=O)NCc4ccco4)ncnc32)cc1	23µM*	305%	1%	?	?	8%
COc1cccc(NC(=O)c2cc(-c3ccccn3)nc3ccccc23)c1	12%	-13%	17%	?	1.8µM*	0%
CCCOc1cccc(C2C(C(=O)c3ccc(C)o3)=C(O)C(=O)N2c2nc(C)c(C(C)=O)s2)c1 (configuration not stated)	23µM*	1.3µM*	5%	i	?	?
COc1ccccc1CNc1nc2cc(-c3ccsc3)sc2c(=O)n1C	.	-21%	-1%	?	21µM*	.

Screening results deposited in PubChem by National Center for Advancing Translational Sciences (NCATS).
